Unmarked numbers belong to inactive results. Activity calls are given as the source filed them. Calls come from the whole dose curve; as a rule, active = well fitted activation curve with a large enough effect in the repeat runs; inconclusive = weak or mixed curves; inactive = flat fitted curve, though single readings scatter.
assay: Caspase-3/7 induction in CHO-K1 cells by small molecules, qHTS assay (AID 1346980); settings: CHO-K1 caspase-3/7 induction, Caspase-Glo luminescence, 17 h; series mostly up to 92.4 µM; caspase-3/7 activation: at the top concentration; note: nearly all actives have a fitted effect of over 15% in size
From the text: National Center for Advancing Translational Sciences [NCATS]
NIH Chemical Genomics Center [NCGC]
U.S. Environmental Protection Agency [EPA]
National Institutes of Environmental Health Sciences [NIEHS]
National Toxicology Program [NTP]
Apoptosis is a process of programmed cell death and plays a central role in the development of multicellular organisms. It is a highly regulated process and induces cell death by activating caspases, which are the members of cysteine aspartic acid-specific protease (caspase) family. Caspases involved in apoptosis are classified by their mechanism of action as initiator caspases (caspase-2, -8, -9 and -10) and executioner caspases (caspase-3, -6, and -7). Inhibition of apoptosis results in number of cancers, autoimmune diseases, inflammatory diseases and viral infection. To identify small molecule compounds that induce apoptosis, a homogeneous, luminescent Caspase-Glo 3/7 assay was used. Wild type CHO-K1 cells were used to screen Tox21 libraries for identifying caspase-3/7 activity inducers.
CHO-K1 cells were dispensed at 1,500 per well in 5uL of culture medium into white solid bottom 1536-well plates (Corning Life Sciences, Corning, NY) using a Multidrop Combi (Thermo Scientific, Waltham, MA) dispenser. The assay plates were incubated at 37 C and 5% CO2 for 5hr, and then 23nL of compounds dissolved in DMSO and positive control were transferred using a Pintool station (Wako, San Diego, CA). The assay plates were incubated at 37C and 5% CO2 for 17hr. For caspase-3/7 activity read, 4uL of Caspase-Glo 3/7 reagent (Promega Corporation, Madison, WI) was added to each well of the assay plates using Flying Reagent Dispenser (FRD, Aurora Discovery, San Diego, CA) and incubated the assay plates at room temperature for 30min. The luminescence signal was quantified using a ViewLux plate reader (Perkin Elmer, Shelton, CT).
% is set by controls: 0 for no effect and ±100 for the full control effect.

**Q.** Which “caspase-3/7 activation” value does the source give for CN1CC(=O)NC1=N here?
**A.** -0.623% [at 42.5 µM]

**Q.** With COC(=O)c1cc(C(=O)OC)cc(S(=O)(=O)O)c1 as the compound, how does the “caspase-3/7 activation” value read?
**A.** -1.56%

**Q.** For N[C@H](C(=O)O)c1ccc(O)cc1, which caspase-3/7 activation is on record?
**A.** -0.938% [at 19 µM]

**Q.** With COc1ccc2c(c1)c(CC(=O)OCC(=O)O)c(C)n2C(=O)c1ccc(Cl)cc1 as the compound, how does the “caspase-3/7 activation” value read?
**A.** 0.493% [at 42.5 µM]

**Q.** Which “caspase-3/7 activation” value does the source give for OCCOc1ccc(OCCO)cc1 here?
**A.** -0.174%

**Q.** With CCOC(=O)Nc1ccc(NCc2ccc(F)cc2)nc1N as the compound, how does the “caspase-3/7 activation” value read?
**A.** 0.183% [at 42.5 µM]

**Q.** For C=C(C)CS(=O)(=O)O, which “caspase-3/7 activation” value is on record?
**A.** 0.812%

**Q.** For CC(C)NCCCC1(C(N)=O)c2ccccc2-c2ccccc21, which “caspase-3/7 activation” value is on record?
**A.** 0.121% [at 42.5 µM]

**Q.** For CN1N=C(C(N)=O)CCC1=O, which “caspase-3/7 activation” value is on record?
**A.** 3.12% [at 42.5 µM]

**Q.** Which “caspase-3/7 activation” value does the source give for O=C(O)c1ccccc1OP(=O)(O)O here?
**A.** -0.491% [at 42.5 µM]

**Q.** For C1OCOCO1, which “caspase-3/7 activation” value is on record?
**A.** 0.0546%

**Q.** Which “caspase-3/7 activation” value does the source give for CC(C)(O)C#CC(C)(C)O here?
**A.** -0.936%

**Q.** Which outcome does the source give for COC(=O)C1=C(C)NC(C)=C(C(=O)OC)C1c1ccccc1[N+](=O)[O-] here?
**A.** inactive

**Q.** With CC(NC(CCc1ccccc1)C(=O)O)C(=O)N1C(=O)N(C)CC1C(=O)O (stereo not given) as the compound, how does the “caspase-3/7 activation” value read?
**A.** -0.366% [at 42.5 µM]

**Q.** With CC/C=C\CCOC(C)=O as the compound, how does the “caspase-3/7 activation” value read?
**A.** -0.518%

**Q.** For C[C@@H]1CCN(C(=O)[C@H](CCCN=C(N)N)NS(=O)(=O)c2cccc3c2NC[C@H](C)C3)[C@@H](C(=O)O)C1, which “caspase-3/7 activation” value is on record?
**A.** 0.653% [at 42.5 µM]

**Q.** Which “caspase-3/7 activation” value does the source give for O=Cc1cccc([N+](=O)[O-])c1 here?
**A.** 2.04%

**Q.** With Nc1c[n+](N2CCOCC2)no1 as the compound, how does the “caspase-3/7 activation” value read?
**A.** -0.478% [at 42.5 µM]

**Q.** With CN(C)CCCN1c2ccccc2CCc2ccc(Cl)cc21 as the compound, how does the outcome read?
**A.** inactive

**Q.** For O=c1cc(-c2ccccc2)oc2ccccc12, which outcome is on record?
**A.** inactive

**Q.** For COc1ccccc1OCC(O)CN1CCN(CC(=O)Nc2c(C)cccc2C)CC1 (stereo not given), which “caspase-3/7 activation” value is on record?
**A.** 0.131% [at 42.5 µM]

**Q.** For CCCCOCCOCCOCCCC, which “caspase-3/7 activation” value is on record?
**A.** 0.0439%

**Q.** Which “caspase-3/7 activation” value does the source give for CCN1CCC[C@H]1CNC(=O)c1cc(S(N)(=O)=O)ccc1OC here?
**A.** -0.0309% [at 42.5 µM]

**Q.** Which “caspase-3/7 activation” value does the source give for Cn1c(N)c(N=O)c(=O)n(C)c1=O here?
**A.** -1.7%

**Q.** For CC(C)=CCCC(C)CC(=O)O (stereo not given), which “caspase-3/7 activation” value is on record?
**A.** 1%

**Q.** For O=C(CCCN1CCC(O)(c2cccc(C(F)(F)F)c2)CC1)c1ccc(F)cc1, which “caspase-3/7 activation” value is on record?
**A.** -1.32% [at 42.5 µM]

**Q.** Which “caspase-3/7 activation” value does the source give for OC(CCN1CCCCC1)(c1ccccc1)C1CC2C=CC1C2 (stereo not given) here?
**A.** 1.28% [at 42.5 µM]

**Q.** With NC(=O)c1cn(Cc2c(F)cccc2F)nn1 as the compound, how does the “caspase-3/7 activation” value read?
**A.** -0.0339% [at 42.5 µM]

**Q.** With COC(=O)c1c(Cl)c(Cl)c(C(=O)OC)c(Cl)c1Cl as the compound, how does the outcome read?
**A.** inactive

**Q.** Which “caspase-3/7 activation” value does the source give for COC(=O)c1ccc(C)cc1C1=NC(C)(C(C)C)C(=O)N1 (stereo not given) here?
**A.** -0.0162%

**Q.** For NC(=O)COCCN1CCN(C(c2ccccc2)c2ccc(Cl)cc2)CC1 (stereo not given), which “caspase-3/7 activation” value is on record?
**A.** 0.0464% [at 42.5 µM]

**Q.** With CC1(C)CO[C@@H](CC(=O)O)CN1 as the compound, how does the “caspase-3/7 activation” value read?
**A.** -0.351% [at 42.5 µM]

**Q.** Which “caspase-3/7 activation” value does the source give for Cc1cc2c(cc1S(N)(=O)=O)S(=O)(=O)CCC2 here?
**A.** 2.53% [at 42.5 µM]

**Q.** With CCCCCCCCCCCCCCCCC as the compound, how does the “caspase-3/7 activation” value read?
**A.** -0.659%

**Q.** Which “caspase-3/7 activation” value does the source give for CN1CCC(=C2c3ccccc3CC(=O)c3sccc32)CC1 here?
**A.** 1.6% [at 42.5 µM]

**Q.** For Cc1nc2c([nH]1)c(=O)n(C)c(=O)n2Cc1ccco1, which “caspase-3/7 activation” value is on record?
**A.** -0.038% [at 42.5 µM]

**Q.** With NS(=O)(=O)c1cc2c(cc1Cl)NC(C1CC3C=CC1C3)NS2(=O)=O (stereo not given) as the compound, how does the “caspase-3/7 activation” value read?
**A.** 0% [at 42.5 µM]

**Q.** Which “caspase-3/7 activation” value does the source give for CC(C)(C)c1nnc(NS(=O)(=O)c2ccccc2)s1 here?
**A.** 0.0161% [at 42.5 µM]

**Q.** For ClC(Cl)(Br)Br, which “caspase-3/7 activation” value is on record?
**A.** 0.0255%

**Q.** For N=C(N)c1ccc(OCCCOc2ccc(C(=N)N)cc2)cc1, which “caspase-3/7 activation” value is on record?
**A.** 3.55% [at 42.5 µM]

Source: PubChem BioAssay (Tox21)
